Reference: PubChem BioAssay (EPA / NIEHS)
“And” between values parts separate entries of the source, which are not always exact repeats. Equal values may be shown once. Records with an inconclusive call do not appear. A structure can be active in one record and inactive in another. The source made the active and inactive calls. How the source made its calls, unless noted: active means hit-call score of the fitted dose curve at least 0.9, where 1 is the maximum; inactive means score below 0.9.

How the values were obtained:
[1] = target: Nuclear receptor subfamily 4 group A member 2 (Homo sapiens) (UniProt P43354); assay: ATG_NURR1_TRANS: Attagene TRANS-FACTORIAL HepG2 Assay for human Nuclear Receptor Related Protein 1 (NURR1) (AID 2282985; active means hit-call score of the fitted dose curve at least 0.9, where 1 is the maximum); settings: HepG2 Attagene TRANS reporter, mRNA readout
Summary of the method: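 Reporter transcript induction, measured by RT-PCR with fluorescent labelling, HpaI digestion and capillary electrophoresis, after 24 hr dosing of human HepG2 cells transiently expressing an exogenous NR-Gal4 fusion with GAL4-UAS-driven reporters; DMSO as baseline.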

[2] = target: human Retinoid X Receptor beta (RXRb), RXRB (gene 6257) (UniProt P28702); assay: ATG_RXRb_TRANS: Attagene TRANS-FACTORIAL HepG2 Assay for human Retinoid X Receptor beta (RXRb) (AID 2283013; active means hit-call score of the fitted dose curve at least 0.9, where 1 is the maximum)
Summary of the method: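 Chimeric receptor-Gal4 activity was assessed in transiently transfected human HepG2 cells after 24 h exposure. Transcripts from GAL4-UAS reporters were quantified by fluorescent RT-PCR and capillary electrophoresis, with DMSO as negative control and baseline.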

[3] = target: Retinoic acid receptor RXR-alpha (Homo sapiens) (UniProt P19793); assay: OT_NURR1_NURR1RXRa_0480: Odyssey Thera (OT) 8-hour HEK293T Protein Complementation Assay for Nurr1/retinoid X receptor (RXR) (AID 2283385; active means hit-call score of the fitted dose curve at least 0.9, where 1 is the maximum)
Summary of the method: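 Interaction of bait and prey reconstitutes a functional reporter, whose fluorescence was measured in HEK293T cells dosed with compound for 8 hours. Signal gain relative to DMSO defined the single endpoint.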

[4] = target: Retinoic acid receptor RXR-alpha (Homo sapiens) (UniProt P19793); assay: OT_NURR1_NURR1RXRa_1440: Odyssey Thera (OT) 24-hour HEK293T Protein Complementation Assay for Nurr1/retinoid X receptor (RXR) (AID 2283386; active means hit-call score of the fitted dose curve at least 0.9, where 1 is the maximum)
Summary of the method: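 Steps: fragment-tagged Nurr1 and RXRα expressed in HEK293T; compounds added; after 24 h, complemented reporter quantified by fluorescence intensity; signal increase over DMSO fitted as the single endpoint.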

[5] = target: Peroxisome proliferator-activated receptor gamma (Homo sapiens) (UniProt P37231); assay: OT_PPARg_PPARgSRC1_0480: Odyssey Thera (OT) 8-hour Protein-Complementation Assay for Peroxisome Proliferator-activated Receptor Gamma / SRC-1 Co-activator (AID 2283387; active means hit-call score of the fitted dose curve at least 0.9, where 1 is the maximum)
Summary of the method: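 Read-out: 488 nm N/C fluorescence ratio from complemented Venus YFP fragments, ≥350 cells per image, gain-of-signal fitted against DMSO baseline. Fusions of PPARg/SRC-1 with IFP1/IFP2 expressed transiently in HEK293T; compounds applied 8 h.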

[6] = target: Peroxisome proliferator-activated receptor gamma (Homo sapiens) (UniProt P37231); assay: OT_PPARg_PPARgSRC1_1440: Odyssey Thera (OT) 24-hour Protein-Complementation Assay for Peroxisome Proliferator-activated Receptor Gamma/ SRC-1 Co-activator (AID 2283388; active means hit-call score of the fitted dose curve at least 0.9, where 1 is the maximum)
Summary of the method: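 HEK293T transiently transfected with PPARg/SRC-1 split-Venus YFP fusions 48 h before dosing, then treated 24 h at 37C. Fixed cells imaged; nuclear/cytoplasmic 488 nm fluorescence ratio, gain of signal versus DMSO.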

[7] = CCTE_Harrill_HTTr_Apoptosis_MCF7: CCTE's 6-hour Apoptosis Assessment for the High-Throughput Transcriptomics (HTTr) Platform, in MCF-7 cells cultured in DMEM + 10% fetal bovine serum, Harrill Lab (AID 2284011)
Summary of the method: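 MCF-7 cells in DMEM + 10% FBS exposed 6 h to chemicals over an eight-point dilution series. Caspase-3/7 activation imaged by high-content CellEvent Green staining; fitted bidirectionally versus DMSO.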

[8] = CCTE_Harrill_HTTr_CellCount_MCF7: CCTE's Cell Proliferation Assessment for the High-Throughput Transcriptomics (HTTr) Platform, Harrill Lab (AID 2284012; active means hit-call score of the fitted dose curve at least 0.9, where 1 is the maximum;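 further: cells exposed to compound for six hours; intended direction is loss of nuclei count meaning fewer cells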)
Summary of the method: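 Cell count served as viability reporter: loss of Hoechst-stained nuclei, counted by high content imaging, marks decreased growth or survival. Exposure was 6 h in MCF-7 cells across eight concentrations, with DMSO as baseline.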

[9] = ATG_ERE_CIS: Attagene CIS-FACTORIAL HepG2 Assay for Estrogen Response Element (ERE) (AID 2282940); settings: HepG2 ERE cis-reporter, Attagene RNA transcript; actives raise or lower the signal
Summary of the method: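 HepG2 cells transiently transfected with multiplexed cis-element reporter units, measuring endogenous transcription factor activity; ERE reporter mRNA quantified after 24 h exposure by RT-PCR, fluorescent labelling, HpaI digestion and capillary electrophoresis. Bidirectional change versus DMSO.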

[10] = BSK_3C_TissueFactor: BioMAP Diversity Plus: 3C Assay for Tissue Factor Biomarker Activity (AID 2282997); settings: BioMAP 3C HUVEC, tissue factor biomarker readout; actives raise or lower the signal
Summary of the method: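 Tissue Factor measured by ELISA, 24 h after treatment of primary HUVEC in the BioMAP 3C setting.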

[11] = BSK_3C_uPAR: BioMAP Diversity Plus: 3C Assay for Urokinase-type plasminogen activator receptor (uPAR) Biomarker Activity (AID 2282998); settings: BioMAP 3C HUVEC, uPAR biomarker ELISA; actives raise or lower the signal
Summary of the method: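 Primary human umbilical vein endothelial cells, 3C system; surface uPAR measured by ELISA 24 h after dosing. Cytotoxicity via SRB total protein in parallel cultures; bidirectional fit against DMSO.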

[12] = BSK_4H_Eotaxin3: BioMAP Diversity Plus: 4H Assay for Eotaxin 3 Biomarker Activity (AID 2283000); settings: primary human endothelial cells (HUVEC); actives raise or lower the signal
Summary of the method: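 Eotaxin-3 (CCL26) levels were measured by ELISA in HUVEC primary cultures 24 h post-dosing. Gain or loss of signal was fitted in both directions, with DMSO serving as baseline and negative control.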

[13] = read-out: Interleukin-1 alpha (IL1a), IL1A (gene 3552); assay: BSK_BE3C_IL1a: BioMAP Diversity Plus: BE3C Assay for Interleukin-1 alpha (IL1a) Biomarker Activity (AID 2283016); settings: primary human bronchial epithelial cells; actives raise or lower the signal
Summary of the method: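 Signal from IL-1a ELISA, taken 24 h after chemical dosing of human bronchial epithelial cells, is compared with DMSO as baseline using bidirectional curve fitting.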

[14] = read-out: Monocyte Chemoattractant Protein-1 (MCP1), CCL2 (gene 6347); assay: BSK_3C_MCP1: BioMAP Diversity Plus: 3C Assay for Monocyte Chemoattractant Protein-1 (MCP1) Biomarker Activity (AID 2283017); settings: primary human endothelial cells (HUVEC); actives raise or lower the signal
Summary of the method: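 Human umbilical vein endothelial cells (3C system) exposed to chemicals for 24 h; MCP-1 quantified by ELISA against the DMSO baseline with bidirectional fitting, and parallel SRB staining used to assess cytotoxicity.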

[15] = read-out: Monocyte Chemoattractant Protein-1 (MCP1), CCL2 (gene 6347); assay: BSK_4H_MCP1: BioMAP Diversity Plus: 4H Assay for Monocyte Chemoattractant Protein-1 (MCP1) Biomarker Activity (AID 2283018); settings: primary human endothelial cells (HUVEC); actives raise or lower the signal
Summary of the method: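 Endothelial cells from umbilical vein were treated with test chemical, then after 24 h MCP-1 levels were quantified by ELISA; endpoint values came from bidirectional fitting with DMSO as baseline of activity.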

[16] = read-out: Interleukin-1 alpha (IL1a), IL1A (gene 3552); assay: BSK_LPS_IL1a: BioMAP Diversity Plus: LPS Assay for Interleukin-1 alpha (IL1a) Biomarker Activity (AID 2283080); settings: primary human HUVEC with PBMC; actives raise or lower the signal
Summary of the method: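 Human umbilical vein endothelial cells co-cultured with PBMC and stimulated with LPS; IL-1a measured by ELISA 24 h after dosing. Bidirectional fitting against DMSO; cytotoxicity checked by SRB staining in parallel cultures.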

[17] = BSK_LPS_PGE2: BioMAP Diversity Plus: LPS Assay for Prostaglandin E2 (PGE2) Biomarker Activity (AID 2283082); settings: primary human HUVEC with PBMC; actives raise or lower the signal;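 on AC50: secreted prostaglandin E2 measured by ELISA in LPS-stimulated co-culture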
Summary of the method: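 Compounds were added to the LPS co-culture of endothelium and PBMC, and PGE2 was measured by ELISA after 24 h. Responses in either direction were fitted with DMSO as baseline.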

[18] = ACEA_AR_agonist_AUC_viability: ACEA Biosciences xCELLigence Real-Time Cell Analysis on Androgen Receptor Agonism for Viability (AID 2283775; active means hit-call score of the fitted dose curve at least 0.9, where 1 is the maximum;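 on AC50: viability read 80 hours after compound addition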)
Summary of the method: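 22Rv1 cells; impedance growth kinetics; 8-pt 1:4 dilutions from 100 uM top final, ≤0.5% DMSO; n = 2; 80 h read; AUC viability, loss-of-signal vs DMSO.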

[19] = ACEA_AR_antagonist_AUC_viability: ACEA Biosciences xCELLigence Real-Time Cell Analysis on Androgen Receptor Antagonism for Viability (AID 2283776; active means hit-call score of the fitted dose curve at least 0.9, where 1 is the maximum;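 further: 22Rv1 human prostate cancer cells growing on impedance electrode plates; area under impedance growth curve at 80 h after dosing as viability; hits lower the growth signal relative to DMSO meaning cytotoxicity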)
Summary of the method: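 Real-time electrical impedance tracks 22Rv1 proliferation after continuous compound exposure (top 100 uM final, 1:4 steps, 8 concentrations). The 80 h area-under-curve serves as the cytotoxicity readout relative to DMSO.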

[20] = target: Estrogen-related receptor gamma (Homo sapiens) (UniProt P62508); assay: ATG_ERRg_TRANS: Attagene TRANS-FACTORIAL HepG2 Assay for human Estrogen-Related Receptor gamma (ERRg) (AID 2282977; active means hit-call score of the fitted dose curve at least 0.9, where 1 is the maximum;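 further: hits increase reporter signal over DMSO so potencies reflect activators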); settings: HepG2 Attagene TRANS reporter, ERRg transactivation
Summary of the method: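 Induction of reporter transcripts through a chimeric NR-Gal4 protein is quantified in transfected human HepG2 liver cells after 24 h chemical exposure, using RT-PCR with capillary electrophoresis detection and DMSO as baseline.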

Measured: AC50

Sequence of Nuclear receptor subfamily 4 group A member 2 (Homo sapiens) (P43354 whole entry, looked up, the tested form may be a part): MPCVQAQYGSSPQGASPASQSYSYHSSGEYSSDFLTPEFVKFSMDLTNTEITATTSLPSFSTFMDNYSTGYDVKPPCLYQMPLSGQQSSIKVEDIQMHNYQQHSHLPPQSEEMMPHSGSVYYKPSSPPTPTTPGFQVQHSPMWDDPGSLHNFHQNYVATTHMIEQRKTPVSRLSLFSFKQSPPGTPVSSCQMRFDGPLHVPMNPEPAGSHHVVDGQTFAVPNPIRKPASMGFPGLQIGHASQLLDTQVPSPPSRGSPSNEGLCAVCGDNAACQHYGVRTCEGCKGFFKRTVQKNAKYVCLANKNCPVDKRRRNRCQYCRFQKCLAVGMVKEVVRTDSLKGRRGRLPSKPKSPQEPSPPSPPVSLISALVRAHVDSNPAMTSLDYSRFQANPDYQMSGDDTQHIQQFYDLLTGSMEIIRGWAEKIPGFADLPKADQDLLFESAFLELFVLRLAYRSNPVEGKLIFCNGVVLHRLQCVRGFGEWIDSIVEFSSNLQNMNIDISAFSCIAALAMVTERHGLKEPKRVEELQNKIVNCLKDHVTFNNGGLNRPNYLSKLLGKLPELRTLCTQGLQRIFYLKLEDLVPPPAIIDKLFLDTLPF
Sequence of human Retinoid X Receptor beta (RXRb), RXRB (gene 6257) (P28702 whole entry, looked up, the tested form may be a part): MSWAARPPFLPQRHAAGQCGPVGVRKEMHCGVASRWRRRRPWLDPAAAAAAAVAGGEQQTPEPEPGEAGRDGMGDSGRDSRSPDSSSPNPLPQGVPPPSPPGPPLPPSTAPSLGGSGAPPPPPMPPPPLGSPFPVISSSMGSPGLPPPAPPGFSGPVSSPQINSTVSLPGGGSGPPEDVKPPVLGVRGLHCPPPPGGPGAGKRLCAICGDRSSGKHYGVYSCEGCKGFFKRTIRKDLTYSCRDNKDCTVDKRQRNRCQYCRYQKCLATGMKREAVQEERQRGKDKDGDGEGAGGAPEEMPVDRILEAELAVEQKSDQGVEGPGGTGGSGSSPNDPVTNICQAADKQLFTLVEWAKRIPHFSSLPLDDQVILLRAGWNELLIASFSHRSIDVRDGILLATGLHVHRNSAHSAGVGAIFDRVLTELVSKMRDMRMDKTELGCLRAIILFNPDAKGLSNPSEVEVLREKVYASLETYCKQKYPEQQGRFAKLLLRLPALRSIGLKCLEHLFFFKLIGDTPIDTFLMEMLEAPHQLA
Sequence of Peroxisome proliferator-activated receptor gamma (Homo sapiens) (P37231 whole entry, looked up, the tested form may be a part): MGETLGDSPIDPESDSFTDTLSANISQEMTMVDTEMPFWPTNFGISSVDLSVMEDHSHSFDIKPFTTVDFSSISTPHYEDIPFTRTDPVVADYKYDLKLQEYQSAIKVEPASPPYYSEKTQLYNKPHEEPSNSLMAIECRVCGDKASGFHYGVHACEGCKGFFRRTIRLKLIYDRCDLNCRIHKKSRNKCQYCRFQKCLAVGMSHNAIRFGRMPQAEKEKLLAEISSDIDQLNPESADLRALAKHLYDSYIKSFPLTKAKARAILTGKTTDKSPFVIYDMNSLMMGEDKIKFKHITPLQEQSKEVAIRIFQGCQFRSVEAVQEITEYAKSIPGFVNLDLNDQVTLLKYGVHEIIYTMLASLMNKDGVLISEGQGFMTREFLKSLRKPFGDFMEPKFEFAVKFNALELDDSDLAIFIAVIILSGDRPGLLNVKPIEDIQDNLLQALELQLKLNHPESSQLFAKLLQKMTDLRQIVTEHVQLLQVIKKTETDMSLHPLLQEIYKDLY
Sequence of Retinoic acid receptor RXR-alpha (Homo sapiens) (P19793 whole entry, looked up, the tested form may be a part): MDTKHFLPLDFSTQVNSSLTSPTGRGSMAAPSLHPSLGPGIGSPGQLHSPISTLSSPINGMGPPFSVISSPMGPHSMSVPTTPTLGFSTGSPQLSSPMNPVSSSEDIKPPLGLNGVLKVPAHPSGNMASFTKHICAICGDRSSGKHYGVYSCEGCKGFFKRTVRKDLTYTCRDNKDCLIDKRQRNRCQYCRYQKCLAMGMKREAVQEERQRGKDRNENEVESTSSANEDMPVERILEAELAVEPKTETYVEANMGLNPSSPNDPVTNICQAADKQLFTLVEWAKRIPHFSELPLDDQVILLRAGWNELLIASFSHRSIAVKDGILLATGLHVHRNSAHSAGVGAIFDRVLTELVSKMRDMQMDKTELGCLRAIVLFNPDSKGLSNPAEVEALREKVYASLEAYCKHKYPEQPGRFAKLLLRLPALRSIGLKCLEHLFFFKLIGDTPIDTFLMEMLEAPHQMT
Sequence of Estrogen-related receptor gamma (Homo sapiens) (P62508 whole entry, looked up, the tested form may be a part): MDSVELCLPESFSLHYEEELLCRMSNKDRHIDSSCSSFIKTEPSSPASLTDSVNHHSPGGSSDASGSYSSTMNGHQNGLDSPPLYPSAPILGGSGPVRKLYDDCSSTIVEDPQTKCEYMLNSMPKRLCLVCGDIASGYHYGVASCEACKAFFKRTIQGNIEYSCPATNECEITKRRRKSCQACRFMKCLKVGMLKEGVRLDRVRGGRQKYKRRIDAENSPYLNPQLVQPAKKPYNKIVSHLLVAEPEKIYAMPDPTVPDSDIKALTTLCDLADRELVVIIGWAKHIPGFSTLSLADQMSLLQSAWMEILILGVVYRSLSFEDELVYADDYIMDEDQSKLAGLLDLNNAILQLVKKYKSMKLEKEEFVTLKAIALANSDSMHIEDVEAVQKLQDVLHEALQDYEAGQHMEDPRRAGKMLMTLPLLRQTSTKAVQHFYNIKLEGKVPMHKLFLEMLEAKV

CC(=O)C=Cc1ccccc1
active: [3] 1.12 µM
inactive: [1] | [2] | [4] | [5] | [6] | [7] | [8]

CCCCCc1cc(O)cc(O)c1
inactive: [2]

CCc1cc(C)cc(CC)c1-c1c(OC(=O)C(C)(C)C)n2n(c1=O)CCOCC2
active: [11] 4 µM | [12] 20 µM
inactive: [9] | [1] | [10] | [13] | [14] | [15] | [16] | [17]

CNC(=N[N+](=O)[O-])NCC1CCOC1 (stereo unspecified)
inactive: [3] | [4] | [18] | [19] | [7]

C[N+](C)(C)CC(=O)[O-]
inactive: [9] | [7]

CSc1nc(N=[N+]=[N-])nc(NC(C)C)n1
inactive: [9] | [2]

[Cl-].[Cl-].[Cl-].[Yb+3]
inactive: [1]

Oc1ccc(C2(c3ccc(O)cc3)c3ccccc3-c3ccccc32)cc1
inactive: [9] | [16] | [17]
active: [10] 12.7 µM and 12.5 µM | [11] 11.5 µM and 9 µM | [12] 9.96 µM and 9.53 µM | [13] 5.35 µM and 5.31 µM | [14] 13.2 µM and 12 µM | [15] 13.2 µM and 11.4 µM | [16] 32.7 µM | [17] 11.8 µM

CCCCCCCCCCCCCCCC[N+](C)(C)C
active: [18] 5.58 µM | [19] 6.1 µM
inactive: [2] | [5] | [6]

O=CNC(N1CCN(C(NC=O)C(Cl)(Cl)Cl)CC1)C(Cl)(Cl)Cl (stereo unspecified)
inactive: [9] | [20] | [1] | [3] | [5] | [6] | [18] | [19] | [7] | [8]

N#CCCCCC#N
inactive: [10] | [11] | [12] | [13] | [14] | [15] | [16] | [17] | [3] | [5] | [6] | [19] | [7] | [8]

CC(C)COP(=O)(OCC(C)C)OCC(C)C
inactive: [10] | [11] | [12] | [2] | [13] | [14] | [15] | [16] | [17]

CN1C[C@H](C(=O)N[C@]2(C)O[C@@]3(O)[C@@H]4CCCN4C(=O)[C@H](Cc4ccccc4)N3C2=O)C=C2c3cccc4[nH]cc(c34)C[C@H]21
inactive: [9]

CCC[N+](=O)[O-]
inactive: [8]

O=C(O)COc1ccccc1
inactive: [9]
